Records with an inconclusive call do not appear. The source made the active and inactive calls. How the source made its calls, unless noted: active means hit-call score of the fitted dose curve at least 0.9, where 1 is the maximum; inactive means score below 0.9.
Experiments:
[1] = ATG_TCF_b_cat_CIS: Attagene CIS-FACTORIAL HepG2 Assay for human T-Cell-Factor with beta-catenin (TCF/b-cat) (AID 2282965); conditions: HepG2 TCF/beta-catenin cis-reporter transcription, actives raise or lower the signal
Outline: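 HepG2 cells transiently transfected with cis-promoter-driven multiplexed reporter units; reporter mRNA measured 24 h after dosing by RT-PCR, FAM labelling, HpaI digestion and capillary electrophoresis. Bidirectional fitting relative to DMSO baseline.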

[2] = ATG_TAL_CIS: Attagene CIS-FACTORIAL HepG2 Assay for human TAL Basal Promoter (AID 2282966); conditions: HepG2 Attagene cis-factorial TAL promoter reporter; actives raise or lower the signal;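 further: background control endpoint measuring basal TAL promoter reporter mRNA not a specific factor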
Outline: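 RT-PCR plus capillary electrophoresis quantifies reporter mRNA induction in transiently transfected HepG2 cells after 24 h chemical treatment. DMSO serves as negative control and baseline for bidirectional fitting.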

[3] = ATG_TGFb_CIS: Attagene CIS-FACTORIAL HepG2 Assay for human Transforming Growth Factor (TGF) (AID 2282967); conditions: HepG2 Attagene CIS TGFb reporter, mRNA transcription; actives raise or lower the signal
Outline: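 HepG2 cells transiently transfected with cis-promoter-driven multiplexed reporter units; 24 h compound exposure. Reporter mRNA measured by RT-PCR, 6-FAM labeling, HpaI digestion and capillary electrophoresis; bidirectional fit versus DMSO baseline.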

[4] = ATG_VDRE_CIS: Attagene CIS-FACTORIAL HepG2 Assay for human Vitamin D Receptor Element (VDRE) (AID 2282968); conditions: HepG2 VDRE cis-reporter transcription, actives raise or lower the signal
Outline: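 Cell-based multiplexed reporter format in human liver HepG2 cells, 24 h post-dose. Fluorescence from capillary electrophoresis of reporter cDNA gives the signal, with DMSO as negative control and baseline.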

[5] = biological target: Estrogen receptor (Homo sapiens) (UniProt P03372); test: ATG_ERa_TRANS: Attagene TRANS-FACTORIAL HepG2 Assay for human Estrogen Receptor alpha (ERa) (AID 2282970; active means hit-call score of the fitted dose curve at least 0.9, where 1 is the maximum); conditions: HepG2 Attagene TRANS ERa GAL4 reporter, mRNA
Outline: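 Cells: HepG2, transiently transfected. Construct: GAL4-UAS reporter units regulated by exogenous NR-Gal4 chimeras. Time: 24 h. Detection: reporter mRNA by RT-PCR, capillary electrophoresis, fluorescence. Baseline: DMSO, upward fitting.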

[6] = biological target: Steroid hormone receptor ERR1 (Homo sapiens) (UniProt P11474); test: ATG_ERRa_TRANS: Attagene TRANS-FACTORIAL HepG2 Assay for human Estrogen-Related Receptor alpha (ERRa) (AID 2282971; active means hit-call score of the fitted dose curve at least 0.9, where 1 is the maximum); conditions: HepG2 Attagene TRANS reporter, ERRa transactivation
Outline: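 Reporter transcripts from ERRa-Gal4 chimera activity measured in transiently transfected human HepG2 cells 24 hours after dosing, using RT-PCR with 6-FAM primer extension, HpaI digestion and capillary electrophoresis; DMSO is baseline.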

[7] = biological target: X-box-binding protein 1 (Homo sapiens) (UniProt P17861); test: ATG_Xbp1_CIS: Attagene CIS-FACTORIAL HepG2 Assay for human X-box Binding Protein 1 (XBP1) (AID 2282972); conditions: HepG2 XBP1 cis-element reporter, Attagene multiplex; actives raise or lower the signal
Outline: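 After a 24-hour chemical exposure of HepG2 cells carrying cis-regulated reporters, reporter mRNA levels are assessed. Quantification uses RT-PCR, 6-FAM labelling and capillary electrophoresis. Gain- or loss-of-signal is fitted against DMSO.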

[8] = ATG_M_19_TRANS: Attagene TRANS-FACTORIAL HepG2 Assay for M19 Transcription Factor (Internal Marker) (AID 2282974; active means hit-call score of the fitted dose curve at least 0.9, where 1 is the maximum); conditions: HepG2 Attagene TRANS-FACTORIAL M19 internal marker reporter
Outline: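 Background-control readout: after 24 h chemical exposure of transfected HepG2 carrying GAL4-driven reporter units, RNA was reverse-transcribed, amplified, fluorescently labeled and sized by capillary electrophoresis; gain-of-signal fit against DMSO.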

[9] = ATG_GAL4_TRANS: Attagene TRANS-FACTORIAL HepG2 Assay for GAL4 (Internal Marker) (AID 2282976; active means hit-call score of the fitted dose curve at least 0.9, where 1 is the maximum); conditions: HepG2 Attagene TRANS GAL4 internal marker reporter
Outline: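 In transfected human HepG2 liver cells dosed 24 h, GAL4 reporter mRNA serves as a baseline marker. Detection by RT-PCR with fluorescent capillary electrophoresis, activity fitted upward relative to DMSO.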

[10] = biological target: Nuclear receptor subfamily 1 group I member 3 (Homo sapiens) (UniProt Q14994); test: ATG_CAR_TRANS: Attagene TRANS-FACTORIAL HepG2 Assay for human Constitutive Androstane Receptor (CAR) (AID 2282969; active means hit-call score of the fitted dose curve at least 0.9, where 1 is the maximum;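 further: activators raise reporter mRNA above DMSO so AC50 marks induction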); conditions: HepG2 Attagene TRANS-FACTORIAL CAR reporter
Outline: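 HepG2 cells transiently transfected with GAL4-UAS reporter units; TRANS format reads activity of exogenous chimeric NR-Gal4 protein. After 24 h dosing, reporter mRNA quantified by RT-PCR, 6-FAM labelling and capillary electrophoresis; gain of signal fitted against DMSO.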

Measured: AC50

Sequence of Nuclear receptor subfamily 1 group I member 3 (Homo sapiens) (Q14994 whole entry, looked up, the tested form may be a part): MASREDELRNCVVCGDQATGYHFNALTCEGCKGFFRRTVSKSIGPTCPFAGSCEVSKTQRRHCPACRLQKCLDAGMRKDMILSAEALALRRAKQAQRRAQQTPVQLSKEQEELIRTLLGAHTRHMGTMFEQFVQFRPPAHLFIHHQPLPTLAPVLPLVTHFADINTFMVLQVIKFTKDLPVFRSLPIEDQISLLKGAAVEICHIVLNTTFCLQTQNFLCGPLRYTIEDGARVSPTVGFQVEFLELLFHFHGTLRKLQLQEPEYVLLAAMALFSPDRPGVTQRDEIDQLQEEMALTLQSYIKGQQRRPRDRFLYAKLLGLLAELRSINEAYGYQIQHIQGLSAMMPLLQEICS
Sequence of X-box-binding protein 1 (Homo sapiens) (P17861 whole entry, looked up): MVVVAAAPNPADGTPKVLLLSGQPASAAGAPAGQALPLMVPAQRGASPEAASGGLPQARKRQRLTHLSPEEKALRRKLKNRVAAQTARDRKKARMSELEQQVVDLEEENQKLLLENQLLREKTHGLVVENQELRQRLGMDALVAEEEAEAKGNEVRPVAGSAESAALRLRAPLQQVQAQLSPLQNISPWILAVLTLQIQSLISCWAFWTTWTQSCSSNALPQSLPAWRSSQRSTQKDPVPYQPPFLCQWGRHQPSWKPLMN
Sequence of Estrogen receptor (Homo sapiens) (P03372 whole entry, looked up, the tested form may be a part): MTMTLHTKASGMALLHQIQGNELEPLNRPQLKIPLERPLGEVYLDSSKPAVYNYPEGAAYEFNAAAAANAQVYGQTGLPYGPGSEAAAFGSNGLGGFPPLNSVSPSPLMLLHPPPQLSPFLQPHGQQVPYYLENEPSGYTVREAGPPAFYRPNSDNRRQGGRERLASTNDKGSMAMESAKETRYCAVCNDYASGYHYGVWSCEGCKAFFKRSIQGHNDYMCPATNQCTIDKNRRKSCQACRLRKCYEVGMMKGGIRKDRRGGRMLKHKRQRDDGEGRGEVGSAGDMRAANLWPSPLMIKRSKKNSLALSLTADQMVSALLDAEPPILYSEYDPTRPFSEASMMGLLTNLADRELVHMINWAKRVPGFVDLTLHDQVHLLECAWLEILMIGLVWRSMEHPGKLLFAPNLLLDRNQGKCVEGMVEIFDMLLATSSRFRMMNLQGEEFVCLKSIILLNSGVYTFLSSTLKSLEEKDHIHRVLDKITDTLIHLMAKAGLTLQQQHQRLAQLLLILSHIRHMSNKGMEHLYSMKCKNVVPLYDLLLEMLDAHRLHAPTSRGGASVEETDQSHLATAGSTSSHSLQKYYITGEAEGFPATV
Sequence of Steroid hormone receptor ERR1 (Homo sapiens) (P11474 whole entry, looked up, the tested form may be a part): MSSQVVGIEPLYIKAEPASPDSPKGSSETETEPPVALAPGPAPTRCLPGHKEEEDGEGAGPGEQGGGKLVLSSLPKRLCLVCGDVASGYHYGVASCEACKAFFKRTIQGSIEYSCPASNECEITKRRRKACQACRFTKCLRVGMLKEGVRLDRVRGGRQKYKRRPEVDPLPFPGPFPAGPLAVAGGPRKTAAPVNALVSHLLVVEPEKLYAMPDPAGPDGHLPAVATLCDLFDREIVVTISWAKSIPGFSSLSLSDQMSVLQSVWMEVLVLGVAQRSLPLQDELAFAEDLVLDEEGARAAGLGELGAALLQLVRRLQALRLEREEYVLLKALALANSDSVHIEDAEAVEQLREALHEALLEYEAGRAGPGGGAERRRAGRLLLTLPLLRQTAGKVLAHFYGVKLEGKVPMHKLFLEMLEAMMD

CSc1ccc(O)cc1C
active: [5] 11.3 µM
not listed: [10]
inactive: all other assays above

O=C1c2ccccc2C(=O)c2c(Cl)cccc21
active: [5] 2.88 µM
not listed: [10]
inactive: all other assays above

CN(N=O)C(=O)N[C@@H]1[C@@H](O)[C@H](O)[C@@H](CO)O[C@@H]1O
not listed: [5] | [6] | [9]
inactive: all other assays above

NS(=O)(=O)C(F)(F)C(F)(F)C(F)(F)C(F)(F)C(F)(F)C(F)(F)F
inactive: [1] | [2] | [10] | [7]
active: [3] 54.4 µM | [4] 36.4 µM | [5] 13.9 µM

CC(C)(C)c1cc(CCC(=O)OCC(COC(=O)CCc2cc(C(C)(C)C)c(O)c(C(C)(C)C)c2)(COC(=O)CCc2cc(C(C)(C)C)c(O)c(C(C)(C)C)c2)COC(=O)CCc2cc(C(C)(C)C)c(O)c(C(C)(C)C)c2)cc(C(C)(C)C)c1O
active: [5] 21.8 µM
not listed: [6] | [8] | [9]
inactive: all other assays above

Cc1ccc2c(c1)OCC(=O)CO2
not listed: [9] | [10]
inactive: all other assays above

C[C@]12CC[C@H]3C(=CCc4cc(O)ccc43)[C@@H]1CCC2=O
not listed: [5]
inactive: all other assays above

Cc1ccc([N+](=O)[O-])c(C)c1
not listed: [5] | [8] | [9]
inactive: all other assays above

CN1CN(C)CN(C)C1
active: [7] 169 µM
inactive: [1] | [2] | [3] | [4] | [10]

CC1=CC2C3C=CC(C3)C2C1C (configuration not stated)
active: [4] 1.81 µM
not listed: [8] | [9] | [10]
inactive: all other assays above

CCC(=O)OC(C)c1ccccc1 (configuration not stated)
not listed: [5] | [6]
inactive: all other assays above

O=C(O)C(F)(F)C(F)(F)C(F)(F)OC(F)(F)F
not listed: [5] | [6]
inactive: all other assays above

COC(=O)c1ccc(C=O)cc1
not listed: [10]
inactive: all other assays above

Cc1cc(=O)[nH]c(C(C)C)n1
not listed: [5] | [8]
inactive: all other assays above

O=S(=O)(OCC(F)(F)F)C(F)(F)C(F)(F)C(F)(F)C(F)(F)F
active: [1] 104 µM | [2] 150 µM
not listed: [5]
inactive: all other assays above

Cc1ccc(O)c(-n2nc3ccccc3n2)c1
active: [5] 13.4 µM
not listed: [6] | [8] | [9]
inactive: all other assays above

O=C=Nc1cccc2c(N=C=O)cccc12
not listed: [5]
inactive: all other assays above

O=C(c1ccccc1)c1ccc(Cl)cc1
inactive: [1] | [2] | [10] | [7]
active: [3] 100 µM | [4] 47.6 µM | [5] 12.1 µM

N#CCCOCCC#N
not listed: [5] | [8]
inactive: all other assays above

CCC/C=C/CO
not listed: [5] | [6]
inactive: all other assays above

CC(C)Nc1ccc(NC(C)C)c2c1C(=O)c1ccccc1C2=O
active: [4] 0.417 µM
not listed: [6] | [8]
inactive: all other assays above

CCn1c2ccccc2c2ccccc21
active: [3] 0.0275 µM
not listed: [6] | [8] | [9]
inactive: all other assays above

CC1=CCC(=O)O1
not listed: [5] | [8] | [9]
inactive: all other assays above

NC(=O)C(F)(F)C(F)(F)C(F)(F)C(F)(F)C(F)(F)C(F)(F)C(F)(F)F
active: [5] 9.95 µM
not listed: [9] | [10]
inactive: all other assays above

C=CC(=O)OCC(F)(F)C(F)(F)C(F)(F)C(F)(F)C(F)(F)C(F)(F)C(F)(F)C(F)F
inactive: [2] | [3] | [4] | [10] | [7]
active: [1] 89.1 µM | [5] 1.52 µM

CC1CCCCC1
not listed: [5] | [6] | [8]
inactive: all other assays above

CC(C)=CCCC(C)O (configuration not stated)
not listed: [5] | [6] | [8]
inactive: all other assays above

Cc1cc(O)c(C(C)(C)C)cc1C(C)(C)C
active: [3] 2.2 µM
not listed: [6] | [8] | [9]
inactive: all other assays above

OCC(O)CC(F)(F)C(F)(F)C(F)(F)C(F)(F)F (configuration not stated)
active: [5] 70.8 µM
not listed: [8] | [9] | [10]
inactive: all other assays above

O=C(F)C1(F)C(F)(F)C(F)(F)C(F)(F)C(F)(F)C1(F)F
not listed: [9] | [10]
inactive: all other assays above

OCCCCl
not listed: [5]
inactive: all other assays above

O=S(=O)(Cl)C(F)(F)C(F)(F)C(F)(F)C(F)(F)C(F)(F)C(F)(F)C(F)(F)C(F)(F)F
active: [5] 20.7 µM
not listed: [9] | [10]
inactive: all other assays above

CNS(=O)(=O)C(F)(F)C(F)(F)C(F)(F)C(F)(F)C(F)(F)C(F)(F)C(F)(F)C(F)(F)F
active: [5] 9.26 µM
not listed: [9] | [10]
inactive: all other assays above

Cc1ccc(O)cn1
not listed: [5]
inactive: all other assays above

CCCCOC(=O)C(C)O (configuration not stated)
not listed: [5] | [6]
inactive: all other assays above

Cc1cc(C)c(O)c(C(C)(C)C)c1
active: [4] 25.9 µM
not listed: [6] | [8] | [9]
inactive: all other assays above

OCCCC(F)(F)C(F)(F)C(F)(F)C(F)(F)C(F)(F)C(F)(F)C(F)(F)C(F)(F)F
active: [1] 28.9 µM | [5] 10.9 µM
inactive: [2] | [3] | [4] | [6] | [7]

CCCCCCCC/C=C\CCCCCCCC(=O)N(C)CC(=O)O
not listed: [6] | [9] | [10]
inactive: all other assays above

C[Si](Cl)(Cl)CCC(F)(F)C(F)(F)C(F)(F)C(F)(F)C(F)(F)C(F)(F)F
not listed: [8] | [10]
inactive: all other assays above

CCOCOCC
not listed: [6] | [9] | [10]
inactive: all other assays above

CC(C)(C)c1cc(Cc2cc(C(C)(C)C)c(O)c(C(C)(C)C)c2)cc(C(C)(C)C)c1O
active: [4] 2.31 µM
not listed: [6] | [9] | [10]
inactive: all other assays above

OC(O)C(F)(F)C(F)(F)F
not listed: [8] | [10]
inactive: all other assays above

CCCCCCCCCCCCCCCCC
inactive: [1] | [2] | [3] | [4] | [5] | [7]

OCC(F)(F)C(F)(F)C(F)(F)CO
not listed: [8] | [10]
inactive: all other assays above

CCC(Cc1c(I)cc(I)c(N)c1I)C(=O)O (configuration not stated)
inactive: [2] | [3] | [4] | [7]
active: [1] 55.5 µM | [5] 4.99 µM

CCCCCC/C=C/CCCCCCCC(=O)O
not listed: [6] | [9] | [10]
inactive: all other assays above

O=C(Cl)C(F)(F)C(F)(F)C(F)(F)C(F)(F)C(F)(F)C(F)(F)F
not listed: [8] | [10]
inactive: all other assays above

OCC(F)(F)C(F)(F)C(F)(F)C(F)(F)C(F)(F)C(F)(F)CO
active: [5] 0.0538 µM
not listed: [6] | [9] | [10]
inactive: all other assays above

Brc1ccccn1
not listed: [6] | [10]
inactive: all other assays above

COc1ccccc1C=O
not listed: [6] | [10]
inactive: all other assays above

CCCCCCCCCc1ccc(OCCO)cc1
active: [1] 21.5 µM
not listed: [6] | [9] | [10]
inactive: all other assays above

CO[Si](C)(CCC(F)(F)C(F)(F)C(F)(F)C(F)(F)C(F)(F)C(F)(F)F)OC
not listed: [6] | [9] | [10]
inactive: all other assays above

CCN(CC)c1ccc(N=Nc2ccccc2)cc1
active: [4] 7.19 µM
not listed: [6] | [9] | [10]
inactive: all other assays above

O=C(O)C(F)(F)OC(F)(F)C(F)(F)OC(F)(F)C(F)(F)OC(F)(F)F
inactive: [1] | [2] | [3] | [4] | [5] | [7]

CC(C)CC=C(C=O)c1ccccc1
active: [5] 21.5 µM
not listed: [10]
inactive: all other assays above
